Reference: PubChem BioAssay

Target: Neurogenic locus notch homolog protein 3 (Homo sapiens) (UniProt Q9UM47)
Experiment: small molecules binding NOTCH3 protein – biochemical, 635/667 nm fluorescence, primary screen (AID 1096)
Conditions: small-molecule microarray, 635 nm fluorescence, higher = more signal

Chain of Neurogenic locus notch homolog protein 3 (Homo sapiens) (Q9UM47 whole entry, looked up): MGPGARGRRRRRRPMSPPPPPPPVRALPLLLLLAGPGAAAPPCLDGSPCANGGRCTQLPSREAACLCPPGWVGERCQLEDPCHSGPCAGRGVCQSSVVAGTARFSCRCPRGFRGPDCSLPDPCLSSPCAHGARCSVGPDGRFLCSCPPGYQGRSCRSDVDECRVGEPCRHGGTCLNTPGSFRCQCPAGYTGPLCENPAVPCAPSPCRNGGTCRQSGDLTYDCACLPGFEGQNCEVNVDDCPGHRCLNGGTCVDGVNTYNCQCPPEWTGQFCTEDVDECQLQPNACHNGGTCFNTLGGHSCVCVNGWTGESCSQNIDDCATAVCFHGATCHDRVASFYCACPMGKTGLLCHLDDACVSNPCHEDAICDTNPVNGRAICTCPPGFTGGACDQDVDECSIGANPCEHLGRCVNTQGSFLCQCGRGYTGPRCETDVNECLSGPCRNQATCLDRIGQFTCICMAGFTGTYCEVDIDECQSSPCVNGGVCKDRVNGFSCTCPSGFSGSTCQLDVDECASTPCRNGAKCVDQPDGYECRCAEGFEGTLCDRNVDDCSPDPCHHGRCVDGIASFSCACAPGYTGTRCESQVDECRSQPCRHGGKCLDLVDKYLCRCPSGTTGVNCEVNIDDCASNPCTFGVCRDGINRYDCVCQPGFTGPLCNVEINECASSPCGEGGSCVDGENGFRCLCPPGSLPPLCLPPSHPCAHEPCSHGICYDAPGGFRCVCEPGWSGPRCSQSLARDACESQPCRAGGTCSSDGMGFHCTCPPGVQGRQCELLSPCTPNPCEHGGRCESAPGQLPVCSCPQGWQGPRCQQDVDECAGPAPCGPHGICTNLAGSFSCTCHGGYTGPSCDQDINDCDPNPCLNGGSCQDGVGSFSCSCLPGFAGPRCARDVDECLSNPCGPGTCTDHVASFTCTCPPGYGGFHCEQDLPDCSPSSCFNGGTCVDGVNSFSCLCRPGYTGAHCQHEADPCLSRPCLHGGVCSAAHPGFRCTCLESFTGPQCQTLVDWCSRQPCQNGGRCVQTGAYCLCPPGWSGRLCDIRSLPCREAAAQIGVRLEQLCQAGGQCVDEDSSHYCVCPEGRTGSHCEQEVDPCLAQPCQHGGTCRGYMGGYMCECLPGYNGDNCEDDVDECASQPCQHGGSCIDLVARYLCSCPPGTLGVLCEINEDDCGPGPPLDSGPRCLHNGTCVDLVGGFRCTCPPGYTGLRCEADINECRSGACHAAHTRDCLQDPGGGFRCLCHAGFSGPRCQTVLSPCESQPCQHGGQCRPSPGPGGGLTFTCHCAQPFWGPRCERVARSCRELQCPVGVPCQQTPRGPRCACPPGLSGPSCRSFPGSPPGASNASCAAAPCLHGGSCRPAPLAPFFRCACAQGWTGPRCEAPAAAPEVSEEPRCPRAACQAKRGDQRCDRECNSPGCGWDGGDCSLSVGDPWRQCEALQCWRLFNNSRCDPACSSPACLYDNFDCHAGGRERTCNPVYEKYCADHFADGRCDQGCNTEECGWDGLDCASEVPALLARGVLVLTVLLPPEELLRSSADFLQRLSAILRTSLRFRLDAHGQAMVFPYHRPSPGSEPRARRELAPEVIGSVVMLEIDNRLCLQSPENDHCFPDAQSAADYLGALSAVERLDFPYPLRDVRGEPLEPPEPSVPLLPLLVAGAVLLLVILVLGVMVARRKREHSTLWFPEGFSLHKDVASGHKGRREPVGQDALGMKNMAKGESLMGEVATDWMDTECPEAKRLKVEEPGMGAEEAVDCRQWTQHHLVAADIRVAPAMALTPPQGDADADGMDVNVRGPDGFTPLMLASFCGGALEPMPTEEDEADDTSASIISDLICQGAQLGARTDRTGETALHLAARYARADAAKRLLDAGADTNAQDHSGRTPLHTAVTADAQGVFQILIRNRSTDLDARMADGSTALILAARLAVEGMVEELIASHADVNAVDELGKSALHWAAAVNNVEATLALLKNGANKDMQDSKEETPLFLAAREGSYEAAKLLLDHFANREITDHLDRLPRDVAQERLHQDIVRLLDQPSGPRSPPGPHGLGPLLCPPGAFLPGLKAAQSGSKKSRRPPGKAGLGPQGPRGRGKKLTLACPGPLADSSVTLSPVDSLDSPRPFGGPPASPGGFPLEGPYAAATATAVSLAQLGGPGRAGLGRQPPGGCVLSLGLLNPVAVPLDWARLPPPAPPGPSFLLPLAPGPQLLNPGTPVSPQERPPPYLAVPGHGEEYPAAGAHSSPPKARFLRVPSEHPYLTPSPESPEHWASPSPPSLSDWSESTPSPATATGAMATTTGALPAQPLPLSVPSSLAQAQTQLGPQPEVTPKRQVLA

First: COCC(=C=CC[C@H](O)c1ccc(OCCO)cc1)CCO
Second: C=CC[C@@]1(C(=O)NCCCOC)N=C(c2ccc(OCCCO)cc2)O[C@@H]1c1ccccc1N=[N+]=[N-]
The composite z-score of the first is lower: 0.227 for the first, 0.681 for the second.

Compared with `CCOC(=O)C[C@H]1[C@H](OC(=O)Cc2ccc3c(c2)OCO3)[C@@H](NC(=O)c2ccc3ccccc3n2)c2cc(OCCCO)ccc2N1C(=O)c1ccccc1`, `O=C1N(CCS(=O)(=O)c2ccccc2)c2ccccc2[C@H]2OC(c3ccc(OCCCO)cc3)=N[C@@]12Cc1ccccc1` is higher in composite z-score: 0.363 for the first, 1.1 for the second.

Compared with `COc1ccc([Si](C)(C)[C@@H]2[C@@H](CC(=O)N3CCC[C@H]3CO)O[C@]3(C(=O)N(Cc4cccc(N5C(=O)COc6ccccc65)c4)c4ccccc43)[C@H]2C)cc1`, `NC(=O)[C@H]1[C@@H]2C(=O)O[C@@H](c3ccccc3)[C@@H](c3ccccc3)N2[C@@H](c2ccc(OCCO)cc2)[C@]12C(=O)Nc1ccc(C#CCCO)cc12` is lower in composite z-score: 0.757 for the first, 0.164 for the second.

First: COc1ccc(CCNC(=O)[C@@H]2c3ccccc3C(=O)N(C3CCCCC3)[C@H]2c2ccc(CO)cc2)cc1
Second: O=C1O[C@@H](c2ccccc2)[C@@H](c2ccccc2)N2[C@@H](c3ccc(OCCO)cc3)[C@]3(C(=O)Nc4ccc(C#CC5=CCCCC5)cc43)[C@@H](C(=O)NC[C@H](O)c3ccccc3)[C@H]12
The composite z-score of the first is lower: 0.366 for the first, 1.02 for the second.

First: NCCCCCNC(=O)[C@@H]1C[C@@H]2C(=O)N[C@@H](CCCCN)C(=O)N2[C@@H]1c1ccc(O)cc1
Second: CCCCCCCCCC(O)C1C=CC2C(=O)N(c3ccccc3)C(=O)C2N1Nc1cc(OC)c(OC)c(OC)c1 (stereo not drawn)
The composite z-score of the first is higher: 0.881 for the first, 0.631 for the second.

First: CCCCC(O)C1C=CC2C(=O)N(C)C(=O)C2N1N(c1ccccc1)c1ccccc1 (stereo not drawn)
Second: COc1cc(C(O)C2C=CC3C(=O)N(C)C(=O)C3N2Nc2ccccc2)cc(OC)c1OC (stereo not drawn)
The composite z-score of the first is lower: 1.1 for the first, 1.11 for the second.

First: CCCC[C@@H](O)C1=C(COC)C[C@H]2C(=O)N(C)C(=O)[C@H]2[C@H]1CO
Second: CCCCN1CC=CC23O[C@@H]4/C=C\CCCOC(=O)C4[C@H]2C(=O)N(CCO)[C@@H]3C1=O (stereo partly drawn)
The composite z-score of the first is higher: -0.277 for the first, -0.968 for the second.

Compared with `C=C(COC)/C(=C/C[C@H](OC(=O)c1ccncc1)c1ccccc1OCCO)c1cc(C(=O)OC)ccc1OC`, `C=CCN1C(=O)[C@]2(CCC(=O)OC(C)(C)C)N=C(c3ccc(OCCCO)cc3)O[C@@H]2c2ccccc21` is lower in composite z-score: 1.04 for the first, 0.772 for the second.

Compared with `COC(=O)C1(CC(C)C)C=C2C(=C(c3ccccc3)C(=O)C2C)CN1` (stereo not drawn), `CCOC(=O)C1=C[C@@H](C(C)C)N(S(=O)(=O)c2ccc(C)cc2)[C@H]1c1ccc(C(F)(F)F)cc1` is higher in composite z-score: 0.141 for the first, 1.05 for the second.

Compared with `CCOc1cc(C(O)C2C=CC3C(=O)NC(=O)C3N2Nc2ccc(Cl)cc2Cl)ccc1O` (stereo not drawn), `CC(C)C(CO)N1C(=O)[C@@H]2C3C(=O)OCCC/C=C\[C@H]3OC23C=CCN(c2ccc4ccccc4c2)C(=O)[C@@H]13` (stereo partly drawn) is higher in composite z-score: -1.31 for the first, 0.121 for the second.

Going from `Cc1ccc(S[C@]2(C(=O)NC(C)C)CC(=O)N(Cc3cc(C(F)(F)F)cc(C(F)(F)F)c3)[C@@H]2c2ccc(CO)cc2)cc1` to `CC1CC/C=C\[C@H]2OC34C=CCN(c5ccc6ccccc6c5)C(=O)[C@H]3N(CCCO)C(=O)[C@@H]4C2C(=O)O1` (stereo partly drawn), the composite z-score rises from -1.27 to -0.562.

Going from `CC(C)C(CO)N1C(=O)[C@@H]2C3C(=O)OCCC/C=C\[C@H]3OC23C=CCN(Cn2nnc4ccccc42)C(=O)[C@@H]13` (stereo partly drawn) to `C=CCNC(=O)[C@@H]1[C@H]2C(=O)O[C@H](c3ccccc3)[C@H](c3ccccc3)N2[C@H](c2ccccc2OCCO)[C@@]12C(=O)N(C(=O)OCCOC)c1ccc(C#CC3(O)CCCCCC3)cc12`, the composite z-score rises from 0.144 to 1.1.

Compared with `COCCOC(=O)N1C(=O)[C@@]2(c3cc(C#CCC(C(=O)OC)C(=O)OC)ccc31)[C@H](c1ccc(OCCO)cc1)N1[C@H](c3ccccc3)[C@H](c3ccccc3)OC(=O)[C@H]1[C@@H]2C(=O)N1CCc2cc(OC)c(OC)cc2C1`, `COCCOC(=O)N1C(=O)[C@@]2(c3cc(C#CC4(O)CCCCCC4)ccc31)[C@H](c1ccc(O)cc1)N1[C@H](c3ccccc3)[C@H](c3ccccc3)OC(=O)[C@H]1[C@@H]2C(=O)N1CCN(c2ncccn2)CC1` is lower in composite z-score: 1.06 for the first, 0.987 for the second.

Going from `C#CCN(Cc1ccccc1Br)[C@H](/C=C/c1ccccc1)[C@@H](O)Cc1ccccc1` to `CO[C@H]1O[C@H](CO)[C@@H](OC(=O)Nc2ccccc2)[C@H](OC(=O)c2cc3ccccc3[nH]2)[C@H]1OC(=O)c1cc2ccccc2[nH]1`, the composite z-score rises from -0.623 to 0.196.
